# In PubChem BioAssay (NCATS):
# Experiment: High-throughput drug toxicity screening in the BPDCN cell line Cal-1 (AID 1224825)
# Details: Cal-1 BPDCN cell viability, qHTS; at 45.8 µM (top of the series) unless noted
# Summary of the method: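 CellTiter-Glo luminescence after 48 h compound exposure; percent activity scaled with DMSO as 100% and bortezomib (9.2 uM final) as 0%. Cal-1 cells seeded at 500/well in RPMI, 10% FBS, no phenol red.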
row,SMILES,viability (% of control)
1,CON=C(C(=O)N[C@@H]1C(=O)N2C(C(=O)O)=C(Cn3ccc(=N)n3CCO)CS[C@H]12)c1csc(N)n1,95.7%
2,CCc1cc(C(C)=NOCc2ccc(C3CCCCC3)c(C(F)(F)F)c2)ccc1CN1CC(C(=O)O)C1,19.7%
3,COc1ccc([C@@H]2CNC(=O)C2)cc1OC1CCCC1,108%
4,N#CC(=Cc1ccc(O)c(O)c1)C(=O)NCc1ccccc1,45.8%
5,CC(=O)O[C@]1(C(C)=O)CC[C@H]2[C@@H]3C=C(C)C4=CC(=O)CC[C@]4(C)[C@@H]3CC[C@@]21C,3.38%
6,C=CC[C@@H]1C=C(C)C[C@H](C)C[C@H](OC)[C@H]2O[C@@](O)(C(=O)C(=O)N3CCCC[C@H]3C(=O)O[C@H](C(C)=C[C@@H]3CC[C@H](O)[C@H](OC)C3)[C@@H](C)[C@@H](O)CC1=O)[C@@H](C)C[C@@H]2OC,44.2%
7,N#CC(=C(N)Sc1ccc(N)cc1)c1ccccc1C(F)(F)F,57.2%
8,COc1cc(C)c(Sc2cnc(NC(=O)c3ccc(CNC(C)C(C)(C)C)cc3)s2)cc1C(=O)N1CCN(C(C)=O)CC1 (stereo not drawn),3.38%
9,COc1ccc(Nc2cc(-c3cnc(N)nc3)nc(N3CCOCC3)n2)cn1,25.7%
10,C[N+]1(C)[C@@H]2C[C@@H](OC(=O)C(O)(c3cccs3)c3cccs3)C[C@H]1[C@@H]1O[C@@H]12,97.5%
11,CC(=O)N[C@H]1[C@@H]([C@H](O)[C@H](O)CO)OC(C(=O)O)=C[C@@H]1N=C(N)N,124%
12,C=C1C[C@@]2(O)O[C@@]3(C[C@H]2C(C)C)[C@H](C)CC[C@H]13,101%
13,CS(=O)(=O)N1CCc2c(-c3cnc(N)nc3)nc(N3CCOCC3)nc21,33.9%
